Potency and affinity values are given separately. Unmarked numbers belong to inactive results.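 How the source made its calls: active means growth signal falls, with fitted half-maximal dose at most ten times the top valid dose; inconclusive means flat curve with a partial drop, or a poorly fitting curve; inactive means the rest, including compounds that raise signal.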

This note sets out measurements from PubChem BioAssay AID488932 (Broad Institute, 2010).

The assay is described as follows: single-agent toxicity toward C. albicans – CaCi-2 strain, no fluconazole, dry powder, set 4, counter-screen for reversing antifungal drug resistance, dose response (AID 488932). The note with it: C. albicans CaCi-2 (fluconazole-resistant clinical isolate) growth, Alamar Blue, 48 h; series mostly up to 26 µM; activity change, negative = inhibition: at the top concentration.
As to `CC1CN(c2ccnc3cc(Cl)ccc23)CCN1C(=O)c1ccc(Cl)cc1` (stereo not drawn), the “activity change, negative = inhibition” value was 36%. As to `O=C(c1ccc(Cl)cn1)N1CCN(c2ccnc3cc(Cl)ccc23)CC1`, the “activity change, negative = inhibition” value was 70.8%. To `Cc1ccc(N2CCN(C(=O)c3ccc(Cl)cc3)CC2)nn1` belongs 23.3%.
